C-LANA FP – inhibitors of KSHV LANA C-terminal domain DNA binding; MBP-C-LANA/FAM-LBS DNA binding, fluorescence polarization; 0.078% of 340,000 active; inhibition, % at 9 µM;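 active = highest replicate inhibition at or above 60% at 9 µM, even if other replicates fall short; inactive = all replicates below 60% inhibition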;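 also: 0% = neutral control wells and 100% = 4 µM acridine orange control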
Cardiac RTF inh – cardiac RTF calcium desensitization; P19429+P45379; IANBD-labeled cardiac RTF, Ca2+ fluorescence; inhibition, % at 7.15 µM; 0.12% of 340,000 active; AID 493244;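 active = inhibition above the mean inhibition of all tested compounds plus 3 SD, cut at about 17% in these data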;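 also: assay run at fixed EC70 calcium of 1.6 mM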
LANA-H2B inh – blocks KSHV LANA binding to histone H2A/H2B; Q9QR71; cell-free LANA-H2A/H2B peptide, fluorescence polarization; inhibition, % (no concentration beside the values); 0.6% of 320,000 active; AID 2629; in the data active = inhibition mostly above about 10%, no sharp cut-off; inactive = mostly below about 6.7%
cardiac RTF act – increases calcium sensitivity of human cardiac regulated thin filaments; 0.24% of 340,000 active; activation, % at 7.2 µM; IANBD-labeled TnC RTF fluorescence at EC20 calcium; 0% EC20 calcium, 100% full calcium; AID 493008;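 active = activation above the mean over all tested compounds plus 3 SD, cut at about 30% in these data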;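 also: rise in fluorescence read as greater calcium sensitivity of cardiac thin filaments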
Keap1 Nrf2 FP – disrupts human Keap1 binding to Nrf2 peptide; Q14145; Keap1 Kelch-Nrf2 peptide fluorescence polarization, 1536-well; inhibition, % at 9.4 µM; 0.15% of 340,000 active; in the data active = inhibition above about 12%; inconclusive = no clear call, values can overlap the other calls; inactive = below about 7.3%;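 also: human Keap1 Kelch domain with fluorescein labeled Nrf2 9mer peptide probe; 0% = neutral control wells and 100% = peptide positive control; higher means more block of Keap1 binding to Nrf2 peptide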
Starred values were filed as active, the others as inactive. Compounds with a hit are over-represented: about 1% of the library has one in this group of screens.

How did N#Cc1ccc(COC(=O)c2cnc(Cl)c(Cl)c2)cc1 do in these assays?
C-LANA FP: -4; Cardiac RTF inh: -24; LANA-H2B inh: -2; cardiac RTF act: -2; Keap1 Nrf2 FP: -1

What do the screens show for `Oc1c(N=NC(=S)Nc2ccccc2F)c2ccccc2n1Cc1ccc(Cl)cc1`?
C-LANA FP: 1; Cardiac RTF inh: -5; LANA-H2B inh: 21*; cardiac RTF act: 1; Keap1 Nrf2 FP: -4

Results for COc1ccccc1OCC(=O)Nc1ccccc1C(=O)N1CCCCC1 ?
C-LANA FP: 0; Cardiac RTF inh: -1; LANA-H2B inh: 5; cardiac RTF act: 1; Keap1 Nrf2 FP: 1

Results for Cc1cc(-c2nn(-c3ccccc3F)cc2CN2CCC(O)CC2)c(C)s1 ?
C-LANA FP: 1; Cardiac RTF inh: -3; LANA-H2B inh: 34*; cardiac RTF act: -2; Keap1 Nrf2 FP: -2

How did Cc1ccccc1-c1nc(CS(=O)(=O)CC(=O)NCCN2CCCC2)c(C)o1 do in these assays?
C-LANA FP: -1; Cardiac RTF inh: -4; LANA-H2B inh: -1; cardiac RTF act: -2; Keap1 Nrf2 FP: -10

Results for CCC(C)[C@H](NC(=O)N1CCC(C)CC1)C(=O)OC (stereo not given in full) ?
C-LANA FP: -1; Cardiac RTF inh: -7; LANA-H2B inh: 6; cardiac RTF act: 44*; Keap1 Nrf2 FP: 0

What do the screens show for `CN(C)c1ccc(C(=O)/C=C/c2cccnc2)cc1`?
C-LANA FP: 2; Cardiac RTF inh: -11; LANA-H2B inh: -1; cardiac RTF act: -3; Keap1 Nrf2 FP: 3

How did CN(C(=O)CCN1C(=O)S/C(=C\c2ccccc2)C1=O)C1CCS(=O)(=O)C1 (stereo not given) do in these assays?
C-LANA FP: 0; Cardiac RTF inh: -7; LANA-H2B inh: 18*; cardiac RTF act: 1; Keap1 Nrf2 FP: 6

What do the screens show for `CSc1ncc(C(=O)Nc2cc(C)ccc2C)c(C)n1`?
C-LANA FP: -3; Cardiac RTF inh: -13; LANA-H2B inh: 4; cardiac RTF act: 4; Keap1 Nrf2 FP: -2

How did COc1ccccc1N=C1NC(=O)/C(=C/c2ccc(N(C)C)cc2)S1 do in these assays?
C-LANA FP: -5; Cardiac RTF inh: -87; LANA-H2B inh: -1; cardiac RTF act: 48*; Keap1 Nrf2 FP: -8

How did COc1cc(NC(=S)N2CCN(C)CC2)cc(OC)c1 do in these assays?
C-LANA FP: 2; Cardiac RTF inh: -4; LANA-H2B inh: 9.7*; cardiac RTF act: -6; Keap1 Nrf2 FP: 1

How did O=C(NNC(=O)c1cccc2ccccc12)c1ccc(Br)cc1 do in these assays?
C-LANA FP: 0; Cardiac RTF inh: -7; cardiac RTF act: 3; Keap1 Nrf2 FP: -2

What do the screens show for `Cc1ccc(S(=O)(=O)CCC(=O)OCc2nnc(-c3ccc([N+](=O)[O-])cc3)o2)cc1`?
C-LANA FP: -1; Cardiac RTF inh: -3; cardiac RTF act: -1; Keap1 Nrf2 FP: 4

How did COc1cc(N2CCCC2)c(OC)cc1/C=C(/C#N)c1ccc(Br)cc1 do in these assays?
C-LANA FP: 8; Cardiac RTF inh: -15; LANA-H2B inh: -2; cardiac RTF act: 30*; Keap1 Nrf2 FP: 0

Results for COc1cccc(CN2CC(C(=O)NCCSc3nnnn3C)CCC2=O)c1 (stereo not given) ?
C-LANA FP: 0; Cardiac RTF inh: -8; LANA-H2B inh: 0; cardiac RTF act: 2; Keap1 Nrf2 FP: -4

How did CCOC(=O)c1c(NC(=O)CCS(=O)(=O)c2ccccc2)sc2c1CCN(C)C2 do in these assays?
C-LANA FP: -5; Cardiac RTF inh: -2; LANA-H2B inh: 53*; cardiac RTF act: 2; Keap1 Nrf2 FP: -13

How did C=CCC[C@@H](Cc1ccc(F)cc1)C(=O)OCCNC(=O)[C@@H](CC=C)CC(=O)N[C@H](CO)Cc1ccccc1 do in these assays?
C-LANA FP: -1; Cardiac RTF inh: -4; LANA-H2B inh: 2; cardiac RTF act: -5; Keap1 Nrf2 FP: -1

Results for CC(C)n1c(O)c(/C=C2\C=NN=C2c2ccccc2)sc1=S ?
C-LANA FP: 2; Cardiac RTF inh: 0; LANA-H2B inh: 12*; cardiac RTF act: 4; Keap1 Nrf2 FP: 0

What do the screens show for `CCOC(=O)N1CC(=O)Nc2ccc(Br)cc2C1c1ccccc1` (stereo not given)?
C-LANA FP: 0; Cardiac RTF inh: -15; LANA-H2B inh: 106*; cardiac RTF act: -4; Keap1 Nrf2 FP: 0

How did O=C(N[C@@H](Cc1c[nH]c2ccccc12)C(=O)O)c1ccc(Cl)cc1 do in these assays?
C-LANA FP: -1; Cardiac RTF inh: -6; LANA-H2B inh: 2; cardiac RTF act: 0; Keap1 Nrf2 FP: 0

Results for O=C1NC(=S)NC(=O)C1=Cc1ccccc1C(=O)O ?
C-LANA FP: 0; Cardiac RTF inh: -5; cardiac RTF act: -3; Keap1 Nrf2 FP: 1

Assay outcomes (PubChem BioAssay)
